ClpP mod: qHTS Assay for Activators of ClpP | Potency, µM (titrated, usually from 57.5 µM), without a hit: at the top dose activity change, negative = active | purified B. subtilis ClpP, FRET peptide cleavage, 20 min | ATP-dependent Clp protease proteolytic subunit (Bacillus subtilis (strain 168)), P80244 | 1.9% of 340,000 active | AID 651965, 2013; active means well fitted falling curve with a large enough effect; inconclusive means small, poorly fitted or top-dose-only effect; inactive means no such curve, though single readings can be large or run the other way; further: potency means the concentration at half of the fitted maximal effect; the source files actives as falling curves though it sought activators and does not explain the sign; nearly all actives have a fitted effect of over 65% in size
Target sequence (P80244 whole entry, looked up): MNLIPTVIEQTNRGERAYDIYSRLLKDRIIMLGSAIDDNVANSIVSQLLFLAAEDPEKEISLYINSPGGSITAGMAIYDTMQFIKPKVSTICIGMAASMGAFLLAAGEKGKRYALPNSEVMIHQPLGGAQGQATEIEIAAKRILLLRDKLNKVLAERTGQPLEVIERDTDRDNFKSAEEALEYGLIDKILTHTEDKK
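FRET quenching reversal measured ClpP activation: 10 microg/mL B. subtilis ClpP at pH 8 with the FRET-FV decapeptide, read at 430 nm after 320 nm excitation. The 20-min minus 0-min signal was scaled between DMSO/no-enzyme wells and ADEP (5.8 microM final).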
TDP1 cell CPT: DT40-hTDP1 cell growth loss with CPT. Potency, µM (highest dose often 46.2 µM), for the others: at the highest dose activity change, negative = growth inhibition, hits mostly inhibitors. chicken DT40 Tdp1-/-;hTDP1 cells + 20 nM CPT, ATP luminescence, 48 h. 12% of 420,000 active; further: potency means the concentration at half of the fitted maximal effect; on the % scale 0 is the no-effect control and ±100 the full control effect; nearly all actives have a fitted effect of over 55% in size
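Cell growth measured by CellTiter-Glo luminescence after a minimum 48 h, 37 C compound exposure with 20 nM CPT in Tdp1-knockout DT40 cells stably expressing hTDP1, seeded 400/well; qHTS titration format.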
DT40 TDP1 no CPT: qHTS for Inhibitors of human tyrosyl-DNA phosphodiesterase 1 (TDP1): qHTS in cells in absence of CPT. DT40 Tdp1-/- hTDP1 cells, no CPT, ATP luminescence, 48 h. Potency, µM (titrated, usually from 46.2 µM), for the others: at the top dose activity change, negative = growth inhibition, usual class: inhibitors. 15% of 420,000 active. AID 686978, 2013; further: potency means the concentration at half of the fitted maximal effect; on the % scale 0 is the no-effect control and ±100 the full control effect; nearly all actives have a fitted effect of over 55% in size
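Cells were dispensed at 400 per well, compounds added by pin tool, plates incubated ≥48 hr at 37 °C, then CellTiter-Glo added for 30 min at room temperature before luminescence reading. Line: DT40 Tdp1-/- complemented with hTDP1; camptothecin omitted.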
IL-1B inflam inh: inhibitors of inflammasome signaling (IL-1 beta secretion); THP-1 LPS/ATP IL-1B secretion, AlphaLISA, 16 h; stronger effect = lower value; activity change, % at 57.5 µM; 4.7% of 360,000 active; AID 743279; in the data active means activity change below about -50%; inconclusive means mostly about -30% to -49%; further: on the % scale 0 is the no-effect control and ±100 the full control effect
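THP-1 cells pretreated 1 hr with compounds (up to 57.5 uM final), then stimulated with LPS (250 ng/mL final) plus ATP (1.25 mM final); secreted IL-1B measured by AlphaLISA after 16 hr, decreased signal indicating inhibition.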
D3 antag: antagonists of human D3 dopamine receptor; P35462; D3R cells, DiscoveRx beta-arrestin luminescence, antagonist mode; stronger effect = lower value; max response, negative = inhibition, %; 2.5% of 360,000 active; AID 652054; in the data active means max response below about -50%; inconclusive means no clear call, values can overlap the other calls; further: on the % scale 0 is the no-effect control and ±100 the full control effect
Target sequence (P35462 whole entry, looked up): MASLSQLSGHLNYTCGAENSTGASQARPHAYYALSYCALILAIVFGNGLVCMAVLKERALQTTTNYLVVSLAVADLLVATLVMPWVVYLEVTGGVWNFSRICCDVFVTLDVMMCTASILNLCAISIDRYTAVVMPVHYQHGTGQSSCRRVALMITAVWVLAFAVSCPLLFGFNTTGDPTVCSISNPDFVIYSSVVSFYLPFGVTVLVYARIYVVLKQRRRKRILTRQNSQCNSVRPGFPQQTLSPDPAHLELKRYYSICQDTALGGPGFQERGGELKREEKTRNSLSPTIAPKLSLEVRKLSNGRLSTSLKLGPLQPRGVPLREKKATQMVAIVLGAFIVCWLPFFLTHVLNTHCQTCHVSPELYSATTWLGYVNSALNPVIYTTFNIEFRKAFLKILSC
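Cells plated overnight at 1500 cells/well, then exposed to library compounds with dopamine controls for 90 minutes at 37 degrees C. DiscoveRx reagent added for 30–60 minutes at room temperature; luminescence read, quantitative HTS format.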
DRD3 agonist: activates the human D3 dopamine receptor; D3R DiscoveRx beta-arrestin cells, luminescence, 90 min; max activation, %; AID 652048; P35462; 0.58% of 410,000 active; in the data active means max activation above about 30%; further: 0% is about no effect
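Agonist-mode cell screen: cells plated at 1500/well and incubated overnight at 37 °C, then exposed to library compounds for 90 min at 37 °C. Detection reagent was added for 30–60 min at room temperature, and luminescence was read.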
The depositor's hits bear a star; u = inconclusive; x = no result shown; [ ] = dose if it differs, or a comment. Shown are actives, neighbours in structure and some others; about 21% of the full set was active somewhere. Unless noted, the call rests on the fitted dose curve; in most records, active means well fitted inhibition curve with a large enough effect; inconclusive means small, poorly fitted or top-dose-only effect; inactive means flat fitted curve, though single readings scatter.

SMILES	ClpP mod	TDP1 cell CPT	DT40 TDP1 no CPT	IL-1B inflam inh	D3 antag	DRD3 agonist
COc1ccc2c(c1)C(C)=CC(C)(C)N2S(=O)(=O)c1ccc(C)cc1	x	5.8µM*	5.2µM*	69	-14	-10
O=C1NC2(CCSC2)C(=O)N1CC(=O)N(Cc1ccccc1)C1CCS(=O)(=O)C1 (stereo not drawn)	x	0%	-14%	8	0	9
CCN(CC)C(=O)COc1ccc(/C=C(\C#N)S(=O)(=O)c2ccccc2)cc1OC	-9%	1%	8%	13	13	3
COc1cccc(NC(=O)CN2C(=O)C3(SCC(=O)N3c3cc(C)cc(C)c3)c3ccccc32)c1 (stereo not drawn)	-1%	18µM*	u	x	x	2
O=C(Nc1cccc(NC(=O)c2ccc(-c3ccc(Br)cc3)o2)c1)c1ccco1	u	u	13µM*	85	30	4
CC(Oc1ccc(F)cc1)C(=O)N(Cc1ccccc1)c1c(N)n(Cc2ccccc2)c(=O)[nH]c1=O (stereo not drawn)	u	3%	2%	14	17	5
Nc1ccc(-c2ccc(C(=O)O)s2)cn1	4%	-5%	-21%	4	5	2
NS(=O)(=O)c1cc(C(=O)Nc2ccc3c(c2)CCC3)ccc1Cl	x	-3%	u	-68*	3	-5
COC(=O)[C@]1(C)CCC[C@@]2(C)C3CC[C@]4(OC(C)=O)C[C@@]3(CCC21)CC4=O (stereo partly drawn)	-4%	21µM*	u	24	26	-2
COc1ccnc(Oc2cccc(C(F)(F)F)c2)c1C(=O)N/C=N/OCc1ccccc1F	x	u	21µM*	-59*	34	4
O=C(Nc1cccc2ccccc12)N1CCOCC1	25µM*	0%	-7%	0	26	21
CCOC(N)=O	x	-12%	5%	x	x	-4
COc1cc2[nH]c(=O)n(CCC(=O)NCc3cccnc3)c(=O)c2cc1OC	28µM*	0%	2%	-2	-18	-8
CC(/C=C/c1ccco1)=N/NC(=O)CNc1ccccc1C	x	4%	-11%	-13	-16	-3
NC(N)=N/N=C/c1ccc(Br)cc1	1%	2.6µM*	4.1µM*	u	-8	-1
O=C(O)C1C2CCC(CC2)C1C(=O)N1CCN(Cc2ccc(F)cc2)CC1 (stereo not drawn)	-1%	-19%	1%	27	-14	-3
CCOc1ccccc1N1CCN(C(=O)NCc2ccc(Cl)cc2)CC1	x	-26%	u	-63*	13	0
COc1ccccc1N1CCN(c2ncc3c(n2)CCN(Cc2ccccc2F)C3)CC1	-5%	0%	1%	x	x	3
CCc1ccc2ncc(S(=O)(=O)c3ccc(C)c(C)c3)c(N3CCCC3)c2c1	-12%	23µM*	15µM*	-25	-56*	-2
CCOC(=O)Nc1ccc(C)cc1C	0%	-9%	-1%	11	14	-1
COc1ccc(-c2ccoc2)cc1[C@H]1[C@H]2C=CC[C@@H](C)[C@@H]2C(=O)N1Cc1ccccc1	u	u	u	-66*	-56*	-45
Cc1cc(C)c(C(=O)Cn2nc(C(=O)O)c3ccccc3c2=O)cc1C	x	-12%	-20%	8	44	13
COc1ccc(CCNC(=O)c2cc3c(s2)-c2ccccc2OC3)cc1OC	4%	u	12µM*	x	x	-14
CCCC1=C(C(=O)OCC)C(/C=C/c2ccccc2)n2ncnc2N1 (stereo not drawn)	0%	16µM*	13µM*	4	-18	5
O=C(O)C(=Cc1ccccc1[N+](=O)[O-])c1ccc2c(c1)OCO2	1%	-13%	u	44	7	3
SMILES	ClpP mod	TDP1 cell CPT	DT40 TDP1 no CPT	IL-1B inflam inh	D3 antag	DRD3 agonist
CCCCCC(=O)NC(NC(=S)Nc1ccc(S(N)(=O)=O)cc1)C(Cl)(Cl)Cl (stereo not drawn)	-3%	3%	-5%	-2	-22	3
CCCNC(=O)c1onc(CSc2ccc(Cl)cc2)c1C(=O)NCCC(C)C	-1%	u	u	-19	2	6
Cc1sc2nc(CSc3ccccc3)nc(N3CCOCC3)c2c1C	-3%	u	u	-14	14	0
COc1ccc(Br)cc1CNC(=O)C(C)n1nc(C)n2c(cc3occc32)c1=O (stereo not drawn)	0%	-4%	u	x	x	1
Cc1ccc(Cn2c(=O)n(-c3cccc(C(F)(F)F)c3)c(=O)c3c(C)c(C)sc32)c(C)c1	-1%	u	u	x	x	-5
CC(=O)NCCC(=O)Nc1cc(S(=O)(=O)N2CCCCC2)ccc1N1CCCCC1	0%	u	23µM*	-2	-3	-5
O=C1[C@H]2C(c3ccccc3)=NN(c3ccccc3)[C@H]2C(=O)N1c1ccccc1	4%	-15%	2%	28	1	-1
N/C(=N\O)c1cn(Cc2ccccc2Cl)c2ccccc12	-2%	u	u	-66*	26	7
C[C@@H]1CN(Cc2ccc3c(c2)CN(Cc2cccc4c2OCO4)CCO3)C[C@H](C)O1	x	13%[9.04 µM]	-14%	x	x	x
Cc1c(C)n(CCc2ccccc2)c2ncnc(NCCO)c12	-12%	u	u	-22	15	0
CC(=O)N1CCN(CC(O)COc2ccc(S(=O)(=O)N3CCOCC3)cc2)CC1 (stereo not drawn)	0%	-12%	-6%	14	-24	-5
CCc1ccc(NC(=O)C2CCN(S(=O)(=O)c3c(C)noc3/C=C\c3ccc(OC)cc3)CC2)cc1	-5%	8.2µM*	5.2µM*	x	x	8
CCCNc1c(NS(=O)(=O)c2cccc(C#N)c2)c(=O)oc2ccccc12	-1%	-12%	0%	0	6	-16
N#C/C(=C\c1cc2c(cc1Br)OCO2)C(=O)NCC1CCCO1 (stereo not drawn)	x	u	u	-77*	-2	-4
C=CCn1c(SCC(=O)NC23CC4CC(CC(C4)C2)C3)nc2cc(C(=O)O)ccc2c1=O	1%	0%	-1%	33	-8	4
CCN1C(=O)/C(=c2\sc3nc(=O)c(Cc4ccccc4)nn3c2=O)c2ccccc21	0%	14%	-5%	5	-3	15
Cn1c(SCC(=O)O)nnc1-c1cccc(NC(=O)c2cccc3ccccc23)c1	-1%	16%	10%	0	0	-2
